Values joined by “and” are separate entries in the source; they are usually repeats but may differ in a detail not shown here. Equal values may be shown once. Screen size: about 5,500 compounds; about 2,000 (36%) were called active. Inconclusive results (about 18%) are left out. Cut-off read from the data, not from the text of the source: active = normalized growth mostly below about 0.91 (no sharp cut-off); inconclusive = no clear call, values can overlap the other calls; inactive = mostly above about 0.92. The list shows a part of the results.
Test: chemical genetic growth profiling, strain panel (AID 1159580);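 note: tested at 20 µM; growth read once vehicle control cultures reached saturation at 30 °C; 1 = growth at the plate median or of vehicle wells; lower values mean less growth of the strain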
Conditions: S. cerevisiae deletion strains, growth OD

Measured: normalized growth

Cc1cn([C@H]2C[C@H](N=[N+]=[N-])[C@@H](CO)O2)c(=O)[nH]c1=O
inactive: locus YAL013W, strain DEP1, stronger effect = lower value 1.01 | locus YAL021C, strain ccr4, stronger effect = lower value 0.993 | locus YAL026C, strain drs2, stronger effect = lower value 0.995 | locus YAL030W, strain snc1, stronger effect = lower value 1 | locus YBL061C, strain skt5, stronger effect = lower value 1 | locus YBR009C, strain hhf1, stronger effect = lower value 1.02 | locus YBR021W, strain FUR4, stronger effect = lower value 0.998 | locus YBR023C, strain chs3, stronger effect = lower value 1 | locus YBR171W, strain sec66, stronger effect = lower value 0.996 | locus YBR229C, strain ROT2, stronger effect = lower value 1.01 | locus YBR231C, strain swc5, stronger effect = lower value 1 | locus YBR279W, strain paf1, stronger effect = lower value 0.979 | locus YCL011C, strain gbp2, stronger effect = lower value 1.02 | locus YCL016C, strain dcc1, stronger effect = lower value 0.965 | locus YCL029C, strain bik1, stronger effect = lower value 1.01 | locus YCL069W, strain vba3, stronger effect = lower value 0.99 | locus YCR088W, strain abp1, stronger effect = lower value 0.995 | locus YDL005C, strain med2, stronger effect = lower value 1 | locus YDL035C, strain GPR1, stronger effect = lower value 1.01 | locus YDL040C, strain nat1, stronger effect = lower value 0.994 | locus YDL074C, strain BRE1, stronger effect = lower value 1.02 | locus YDL101C, strain DUN1, stronger effect = lower value 1.01 | locus YDL134C, strain PPH21, stronger effect = lower value 1 | locus YDL185W, strain tfp1, stronger effect = lower value 1.01 | locus YDL192W, strain arf1, stronger effect = lower value 1.01 | locus YDR001C, strain nth1, stronger effect = lower value 0.994 | locus YDR069C, strain doa4, stronger effect = lower value 1.01 | locus YDR101C, strain arx1, stronger effect = lower value 1.02 | locus YDR137W, strain rgp1, stronger effect = lower value 0.966 | locus YDR150W, strain NUM1, stronger effect = lower value 1 | locus YDR159W, strain sac3, stronger effect = lower value 0.971 | locus YDR162C, strain NBP2, stronger effect = lower value 1 | locus YDR195W, strain ref2 0.983 | locus YDR297W, strain sur2, stronger effect = lower value 1.02 | locus YDR318W, strain mcm21, stronger effect = lower value 1 | locus YDR334W, strain swr1, stronger effect = lower value 1.01 | locus YDR335W, strain msn5, stronger effect = lower value 0.984 | locus YDR388W, stronger effect = lower value 1 | locus YDR392W, strain spt3, stronger effect = lower value 0.924 | locus YDR502C, strain sam2, stronger effect = lower value 1.02 | locus YEL003W, strain gim4, stronger effect = lower value 1.01 | locus YEL037C, strain rad23, stronger effect = lower value 1 | locus YEL061C, strain CIN8 (second series), stronger effect = lower value 0.999 | locus YEL061C, strain CIN8, stronger effect = lower value 1 | locus YER015W, strain faa2, stronger effect = lower value 0.997 | locus YER016W, strain bim1, stronger effect = lower value 0.991 | locus YER110C, stronger effect = lower value 1.02 | locus YER111C, strain swi4, stronger effect = lower value 0.976 | locus YER155C, strain BEM2 (second series), stronger effect = lower value 1 | locus YER155C, strain BEM2, stronger effect = lower value 0.988 | locus YER167W, strain BCK2, stronger effect = lower value 0.998 | locus YFR010W, strain ubp6, stronger effect = lower value 1.01 | locus YGL078C, strain dbp3, stronger effect = lower value 1.01 | locus YGL086W, strain mad1, stronger effect = lower value 1 | locus YGL167C, strain pmr1, stronger effect = lower value 1 | locus YGL173C, strain kem1, stronger effect = lower value 1.01 | locus YGL227W, strain vid30, stronger effect = lower value 0.996 | locus YGL240W, strain doc1, stronger effect = lower value 1 | locus YGL248W, strain PDE1, stronger effect = lower value 1.01 | locus YGL253W, strain hxk2, stronger effect = lower value 0.981 | locus YGR078C, strain PAC10, stronger effect = lower value 1.01 | locus YGR135W, strain pre9, stronger effect = lower value 1.01 | locus YGR229C, strain SMI1, stronger effect = lower value 1.01 | locus YGR252W, strain gcn5, stronger effect = lower value 1.05 | locus YHR013C, strain ard1, stronger effect = lower value 0.969 | locus YHR027C, strain rpn1, stronger effect = lower value 1.03 | locus YHR030C, strain SLT2, stronger effect = lower value 1 and 0.984 | locus YHR079C, strain IRE1 (second series), stronger effect = lower value 0.998 | locus YHR079C, strain IRE1, stronger effect = lower value 0.966 | locus YHR094C, strain hxt1, stronger effect = lower value 1.01 | locus YHR129C, strain ARP1, stronger effect = lower value 1 | locus YHR142W, strain chs7, stronger effect = lower value 0.972 | locus YHR200W, strain rpn10, stronger effect = lower value 1.01 | locus YIL066C, strain RNR3, stronger effect = lower value 1.01 | locus YIL073C, strain SPO22, stronger effect = lower value 1.05 | locus YIL125W, strain kgd1, stronger effect = lower value 1.01 | locus YIR030C, strain dcg1, stronger effect = lower value 1 | locus YJL092W, strain hpr5, stronger effect = lower value 1.01 | locus YJL095W, strain BCK1 (second series), stronger effect = lower value 1.01 | locus YJL095W, strain BCK1, stronger effect = lower value 1.01 and 0.973 | locus YJL115W, strain asf1, stronger effect = lower value 1 | locus YJL129C, strain trk1, stronger effect = lower value 0.948 | locus YJL134W, strain LCB3, stronger effect = lower value 0.999 | locus YJL154C, strain vps35, stronger effect = lower value 0.998 | locus YJL164C, strain tpk1, stronger effect = lower value 0.981 | locus YJL166W, strain qcr8, stronger effect = lower value 1.03 | locus YJL168C, strain set2, stronger effect = lower value 0.999 | locus YJL187C, strain SWE1 (second series), stronger effect = lower value 1.01 | locus YJL187C, strain SWE1, stronger effect = lower value 1.01 | locus YJR043C, strain POL32, stronger effect = lower value 1.02

From PubChem BioAssay AID1159580 (chemical genetic matrix, 2015)
